Reference: the supplement of paper PMC8975748
Counter-ions that a name gives are not always drawn.

The molecules below were run on Saccharomyces cerevisiae BY4741 SeMeCo community (assay: z-score of subpopulation abundance vs DMSO median, subpopulation auxotrophic for HLM; higher = larger share of this subpopulation than in DMSO controls). Conditions: 10 µM; 24 h; SM minimal medium; subpopulation (auxotrophy): HLM.
Description: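 Fluorescent four-plasmid SeMeCo (self-establishing metabolically cooperating S. cerevisiae BY4741 community; plasmids pH-mRuby2, pL-mWasabi, pU-eCFP, pM-TagRFP657) was grown 24 h in minimal SM medium with each Selleck FDA-approved drug at 10 µM in 384-well plates. Cells were fixed and imaged by high-content confocal microscopy. For each auxotrophic subpopulation (and the prototroph), a z-score gives the deviation from the DMSO vehicle-control population median.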

First: C/C=C1\[C@H]2C=C(C)C[C@]1(N)c1ccc(=O)[nH]c1C2 [(-)-Huperzine A (HupA)]
Second: CCc1c(C)[nH]c2c1C(=O)C(CN1CCOCC1)CC2 (stereo not given) [Molindone hydrochloride]
The “z-score of subpopulation abundance” value of the first is lower: -0.61 for the first, -0.03 for the second.

First: CCCOc1ccc(C(=O)OCCN(CC)CC)cc1N [Proparacaine HCl]
Second: CCC[S+]([O-])c1ccc2[nH]c(NC(=O)OC)nc2c1 (stereo not given) [Albendazole Oxide]
The “z-score of subpopulation abundance” value of the first is higher: -0.35 for the first, -0.85 for the second.

Going from `O=c1[nH]cnc2c1ncn2[C@@H]1O[C@H](CO)[C@@H](O)[C@H]1O` [Isoprinosine] to `NC[C@H]1O[C@H](O[C@H]2[C@H](O)[C@@H](O[C@H]3O[C@H](CO)[C@@H](O)[C@H](N)[C@H]3O)[C@H](N)C[C@@H]2N)[C@H](O)[C@@H](O)[C@@H]1O` [Kanamycin sulfate], the “z-score of subpopulation abundance” value rises from -0.33 to -0.02.

Going from `C[C@@H](NCCCc1cccc(C(F)(F)F)c1)c1cccc2ccccc12` [Cinacalcet HCl] to `COc1cccc(-c2c(C)n(Cc3c(F)cccc3C(F)(F)F)c(=O)n(C[C@H](NCCCC(=O)O)c3ccccc3)c2=O)c1F` [Elagolix Sodium], the “z-score of subpopulation abundance” value falls from 0.67 to -0.27.

Compared with `O=C(O)C1=C(CSc2nnnn2CS(=O)(=O)O)CS[C@@H]2[C@H](NC(=O)[C@H](O)c3ccccc3)C(=O)N12` [Cefonicid sodium], `CCN1CCN(C(=O)N[C@@H](C(=O)N[C@@H]2C(=O)N3C(C(=O)O)=C(CSc4nnnn4C)CS[C@H]23)c2ccc(O)cc2)C(=O)C1=O` [Cefoperazone] is lower in “z-score of subpopulation abundance” value: 0.46 for the first, 0.34 for the second.

Going from `CO[C@@H]1[C@@H](O[C@@H]2O[C@H](C)[C@@H](O[C@H]3C[C@@](C)(O)[C@@H](O)[C@H](C)O3)[C@H](N(C)C)[C@H]2O)[C@@H](CC=O)C[C@@H](C)[C@@H](O[C@H]2CC[C@H](N(C)C)[C@@H](C)O2)/C=C/C=C/C[C@@H](C)OC(=O)C[C@H]1OC(C)=O` [Acetylspiramycin (ASPM)] to `C[C@@H]1[C@H](O)[C@@H](C)/C=C/C=C/C=C/C=C/C=C/C=C/C=C/[C@H](O[C@@H]2O[C@H](C)[C@@H](O)[C@H](N)[C@@H]2O)C[C@@H]2O[C@](O)(C[C@@H](O)C[C@@H](O)[C@H](O)CC[C@@H](O)C[C@@H](O)CC(=O)O[C@H]1C)C[C@H](O)[C@H]2C(=O)O` [Amphotericin B], the “z-score of subpopulation abundance” value rises from 0.23 to 12.6.

Going from `O=C(O)Cc1ccccc1Nc1c(Cl)cccc1Cl` [Diclofenac Diethylamine] to `COC(=O)Nc1nc2cc([S+]([O-])c3ccccc3)ccc2[nH]1` (stereo not given) [Oxfendazole], the “z-score of subpopulation abundance” value falls from -0.26 to -0.75.

First: CC/C(=C(/CC)c1ccc(O)cc1)c1ccc(O)cc1 [Diethylstilbestrol]
Second: CC/C(=C(\c1ccccc1)c1ccc(OCCN(C)C)cc1)c1ccccc1 [Tamoxifen]
The “z-score of subpopulation abundance” value of the first is lower: -0.67 for the first, 0.89 for the second.

Compared with `C#C[C@]1(OC(C)=O)CC[C@H]2[C@@H]3CCC4=C[C@@H](OC(C)=O)CC[C@@H]4[C@H]3CC[C@@]21C` [Ethynodiol diacetate], `C#C[C@]1(O)CC[C@H]2[C@@H]3CCc4cc(OC)ccc4[C@H]3CC[C@@]21C` [Mestranol] is higher in “z-score of subpopulation abundance” value: -0.54 for the first, -0.48 for the second.

Going from `OC(CCN1CCCCC1)(c1ccccc1)C1CCCCC1` (stereo not given) [Trihexyphenidyl hydrochloride] to `COc1cc2c(cc1OC)C(=O)C(CC1CCN(Cc3ccccc3)CC1)C2` (stereo not given) [Donepezil], the “z-score of subpopulation abundance” value falls from 0.68 to -0.14.

Going from `C[n+]1ccccc1C=NO` [Pralidoxime Iodide] to `Oc1cccc(O)c1` [Resorcinol], the “z-score of subpopulation abundance” value falls from 0.32 to -0.64.

Compared with `Cc1nc2n(c(=O)c1CCN1CCC(c3noc4cc(F)ccc34)CC1)CCCC2O` (stereo not given) [Paliperidone], `Cc1onc(-c2c(F)cccc2Cl)c1C(=O)N[C@@H]1C(=O)N2[C@@H]1SC(C)(C)[C@@H]2C(=O)O` [Flucloxacillin sodium] is higher in “z-score of subpopulation abundance” value: -1.03 for the first, -0.51 for the second.

Going from `CN(C)CCCN1c2ccccc2CCc2ccc(Cl)cc21` [Clomipramine HCl] to `CN(C)CCCN1c2ccccc2Sc2ccccc21` [Promazine hydrochloride], the “z-score of subpopulation abundance” value rises from 0.29 to 0.41.

First: C=C1CCC2C(C)(CO)C(O)CCC2(C)C1CC=C1C=COC1=O (stereo not given) [Dehydroandrographolide]
Second: C#C[C@]1(O)CC[C@H]2[C@@H]3CCC4=CCCC[C@@H]4[C@H]3C(=C)C[C@@]21CC [Desogestrel]
The “z-score of subpopulation abundance” value of the first is higher: 0.5 for the first, -0.87 for the second.

Going from `CC1(C)S[C@@H]2[C@H](NC(=O)[C@H](N)c3ccccc3)C(=O)N2[C@H]1C(=O)OCOC(=O)[C@@H]1N2C(=O)C[C@H]2S(=O)(=O)C1(C)C` [Sultamicillin Tosylate] to `C=C[C@]1(C)C[C@@H](OC(=O)CSC(C)(C)CNC(=O)[C@H](N)C(C)C)[C@]2(C)[C@H](C)CC[C@]3(CCC(=O)[C@H]32)[C@@H](C)[C@@H]1O` [Valnemulin HCl], the “z-score of subpopulation abundance” value rises from -0.09 to 0.18.

Compared with `Cc1ncc([N+](=O)[O-])n1C` [Dimetridazole], `Cc1noc(NS(=O)(=O)c2ccc(N)cc2)c1C` [Sulfisoxazole] is higher in “z-score of subpopulation abundance” value: 0.46 for the first, 1.44 for the second.

Going from `CC[C@H](Nc1ncnc2[nH]cnc12)c1nc2cccc(F)c2c(=O)n1-c1ccccc1` [Idelalisib (CAL-101, GS-1101)] to `CN(Cc1cnc2nc(N)nc(N)c2n1)c1ccc(C(=O)N[C@@H](CCC(=O)O)C(=O)O)cc1` [Methotrexate], the “z-score of subpopulation abundance” value rises from 0.08 to 8.99.

Going from `CCC(C)(C)c1ccc(CC(C)CN2C[C@@H](C)O[C@@H](C)C2)cc1` (stereo not given in full) [Amorolfine HCl] to `Cc1cccc(C)c1NC(=O)C1CCCCN1C` (stereo not given) [Mepivacaine HCl], the “z-score of subpopulation abundance” value falls from 10.3 to 0.13.

Going from `COc1cc(O)c(C(=O)Nc2nc(C(=O)NCCN(C(C)C)C(C)C)cs2)cc1OC` [Acotiamide hydrochloride] to `O=C(Nc1cc(Cl)cc(Cl)c1O)c1c(O)c(Cl)cc(Cl)c1Cl` [Oxyclozanide], the “z-score of subpopulation abundance” value rises from 0.13 to 0.96.

Going from `COc1cc(NS(=O)(=O)c2ccc(N)cc2)ncn1` [Sulfamonomethoxine] to `CC[C@@H]1/C=C(\C)C[C@H](C)C[C@H](OC)[C@H]2O[C@@](O)(C(=O)C(=O)N3CCCC[C@H]3C(=O)O[C@H](/C(C)=C/[C@@H]3CC[C@H](Cl)[C@H](OC)C3)[C@H](C)[C@@H](O)CC1=O)[C@H](C)C[C@@H]2OC` [Pimecrolimus], the “z-score of subpopulation abundance” value rises from -0.64 to 2.14.
